These compounds were tested on Pseudomonas aeruginosa PA14 dppBCDF deletion mutant (assay: respiration area under curve with compound as sole nitrogen source, 24 h (OmniLog AUC (arbitrary units)); higher = more respiration / better utilisation as nitrogen source; extreme values may be limits of the assay).
Description: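 Biolog Phenotype MicroArray plates PM6-PM8: each di/tripeptide is the sole nitrogen source. Tetrazolium reduction was read in the OmniLog every 15 min for 24 h at 37°C and summarised as area under the respiration curve (arbitrary units). Values below 2000 count as no respiration. Strain is the dipeptide ABC transporter deletion mutant.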

| SMILES | respiration area under curve |
| --- | --- |
| CC(C)C[C@@H](NC(=O)CNC(=O)CN)C(=O)O (plate: PM8) | 4.75 (inactive) |
| CC(C)C[C@H](NC(=O)CNC(=O)CN)C(=O)O (plate: PM8) | 0 (inactive) |

Source: the supplement of paper PMC4206461
